Among the data in PubChem BioAssay (NCI) are growth inhibition values, retold here.

About 79,000 compounds went through this panel and 15% of them were active in at least one assay; those are over-represented in the sample as a whole. A number with no mark means an inactive call. The source made the active and inactive calls. Cut-off read from the data, not from the text of the source: active = growth inhibition above about 70%; inactive = the rest.

The first assay in a line: NCI Yeast Anticancer Drug Screen. Data for the cln2 rad14 strain (AID 165).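 Note: 0% = growth equal to vehicle treated cultures.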 The conditions noted are these: S. cerevisiae cln2 rad14 strain, at 5.0 µM (retest, dose inferred, filed as 0.5), stronger effect = higher value. How it is done: Growth inhibition of yeast strains with defined genetic alterations is measured as a screen for potential anti-cancer activity. Selected strains with alterations in DNA damage repair or cell cycle control were exposed to compounds and growth inhibition was measured relative to vehicle treated controls. The strain used in this assay is cln2 rad14
With `COc1cc(/C=C/[N+](=O)[O-])cc(OC)c1OC`, the growth inhibition is 13%.

As to `S=C=NC/C(Cl)=C/Cl`, the growth inhibition was 56%.

`Cc1ccc(C(=O)C2C(c3ccccc3)N2C2CCCCC2)cc1` (stereo not given): the growth inhibition is -20%.

In the case of `CC(C)=CCC/C(C)=C/CC/C(C)=C/Cc1c(O)c2ccccc2oc1=O`, the growth inhibition is 29%.

Turning to `CS(=N)(=O)CCC(N)C(=O)O` (stereo not given), the growth inhibition was -69%.

Take `[CH3][Sn]([CH3])([S]CCS(=O)(=O)O)[S]CCS(=O)(=O)O`: the growth inhibition was -10%.

Take `COC(CNS(=O)(=O)c1ccccc1)[CH2][Hg][O]C(C)=O` (stereo not given): the growth inhibition was -4%.

Turning to `Oc1c(Cl)cc(Cl)c2ccccc12.[Cu+2]`, the growth inhibition was -1%.

Regarding `CCC[CH2][Sn]1([CH2]CCC)[O]CCN2CCN(CC[O]1)CC2`, the growth inhibition is -5%.

For `COC(=O)C1c2c(C)cc3n2C(C=CC3)C1C(=O)OC` (stereo not given), the growth inhibition is 67%.

`CC/C(=C\c1ccccc1)[N+](=O)[O-]`: the growth inhibition was 14%.

The same assay, now with this note: S. cerevisiae cln2 rad14 strain, at 50.0 µM (retest, dose inferred, filed as 5.0), stronger effect = higher value.
For the molecule `COc1cc(/C=C/[N+](=O)[O-])cc(OC)c1OC`, the growth inhibition was 99% (active).

`S=C=NC/C(Cl)=C/Cl`: the growth inhibition is 71% (active).

As to `Cc1ccc(C(=O)C2C(c3ccccc3)N2C2CCCCC2)cc1` (stereo not given), the growth inhibition is 96% (active).

Take `CC(C)=CCC/C(C)=C/CC/C(C)=C/Cc1c(O)c2ccccc2oc1=O`: the growth inhibition is 96% (active).

For `CS(=N)(=O)CCC(N)C(=O)O` (stereo not given), the growth inhibition was -61%.

As for `[CH3][Sn]([CH3])([S]CCS(=O)(=O)O)[S]CCS(=O)(=O)O`, the growth inhibition was -12%.

In the case of `COC(CNS(=O)(=O)c1ccccc1)[CH2][Hg][O]C(C)=O` (stereo not given), the growth inhibition was 6%.

Regarding `Oc1c(Cl)cc(Cl)c2ccccc12.[Cu+2]`, the growth inhibition is 32%.

Regarding `CCC[CH2][Sn]1([CH2]CCC)[O]CCN2CCN(CC[O]1)CC2`, the growth inhibition was 5%.

As for `COC(=O)C1c2c(C)cc3n2C(C=CC3)C1C(=O)OC` (stereo not given), the growth inhibition is 78% (active).

Take `CC/C(=C\c1ccccc1)[N+](=O)[O-]`: the growth inhibition was 99% (active).

Still in this assay, the particulars now being: S. cerevisiae cln2 rad14 strain, at 50.0 µM, stronger effect = higher value.
`Cc1cc(Cl)ccc1NC(=O)/C(CC(=O)CC(c1ccccc1)c1c(O)c2ccccc2oc1=O)=N\O` (stereo not given): the growth inhibition was -37.6%.

Consider `S=C=NC/C(Cl)=C/Cl`, for which the growth inhibition was 56.9%.

Consider `COc1cc2[nH]cc(CN(C)C)c2cc1OC`, for which the growth inhibition was -18.9%.

Turning to `O=C(O)c1cc(C(=O)O)cc(S(=O)(=O)F)c1`, the growth inhibition is 10.6%.

On to `Cc1ccc(C(=O)C2C(c3ccccc3)N2C2CCCCC2)cc1` (stereo not given), for which the growth inhibition was 0.3%.

For the molecule `CSCCC(N)P(C)(=O)O` (stereo not given), the growth inhibition is 1.5%.

As for `CC(C)=CCC/C(C)=C/CC/C(C)=C/Cc1c(O)c2ccccc2oc1=O`, the growth inhibition is 89.2% (active).

`c1cnc[c]([Hg][c]2cccnc2)c1`: the growth inhibition is 73.5% (active).

On to `CS(=N)(=O)CCC(N)C(=O)O` (stereo not given), for which the growth inhibition is 18.7%.

On to `C/C=C1/CC(C)C(C)(O)C(=O)OCC2CCN3CCC(OC1=O)C23` (stereo not given), for which the growth inhibition was 8.05%.

As to `[CH3][Sn]([CH3])([S]CCS(=O)(=O)O)[S]CCS(=O)(=O)O`, the growth inhibition is -5.95%.

`O=C(O)C(Cl)(Cl)Cl`: the growth inhibition is 14.4%.

For the molecule `COC(CNS(=O)(=O)c1ccccc1)[CH2][Hg][O]C(C)=O` (stereo not given), the growth inhibition was 99.1% (active).

Take `C[C@]12CC[C@H](O)C[C@H]1CC[C@@H]1[C@@H]2CC[C@]2(C)[C@@H](C3=CC(=O)OC3)CC[C@]12O`: the growth inhibition is -56.4%.

On to `Oc1c(Cl)cc(Cl)c2ccccc12.[Cu+2]`, for which the growth inhibition was 98.7% (active).

Consider `CCC[CH2][Sn]1([CH2]CCC)[O]CCN2CCN(CC[O]1)CC2`, for which the growth inhibition was 41.6%.

Regarding `CC(C)CCN(CCC(C)C)CC(O)c1ccc(Br)cc1` (stereo not given), the growth inhibition is -47.5%.

`COC(=O)C1c2c(C)cc3n2C(C=CC3)C1C(=O)OC` (stereo not given): the growth inhibition is 26.6%.
